Results from PubChem BioAssay (EPA / NIEHS).
Where “and” joins values, the source holds several entries; their conditions need not be identical. Identical values can stand only once. Records with an inconclusive call do not appear. Calls of active or inactive are those of the source. The calls were made as follows, unless noted: active = hit-call score of the fitted dose curve at least 0.9, where 1 is the maximum; inactive = score below 0.9.

How the values were obtained:
[1] = read-out: Plasminogen activator inhibitor-1 (PAI1), SERPINE1 (gene 5054); experiment: BSK_CASM3C_PAI1: BioMAP Diversity Plus: CASM3C Assay for Plasminogen activator inhibitor-1 (PAI1) Biomarker Activity (AID 2284284); details: primary human coronary artery smooth muscle cells;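 also: PAI-1 protein level measured by ELISA 24 h after dosing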
[2] = read-out: Monocyte Chemoattractant Protein-1 (MCP1), CCL2 (gene 6347); experiment: BSK_hDFCGF_MCP1: BioMAP Diversity Plus: hDFCGF Assay for Monocyte Chemoattractant Protein-1 (MCP1) Biomarker Activity (AID 2284285); details: primary human foreskin fibroblasts
Outline: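 Human foreskin fibroblasts (hDFCGF system) were exposed to compound and secreted MCP-1 was measured by ELISA after 24 hours. Activity was fitted relative to DMSO. Cytotoxicity was checked by SRB total-protein staining in parallel cultures.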

[3] = read-out: Intercellular Adhesion Molecule 1 (ICAM1), ICAM1 (gene 3383); experiment: BSK_hDFCGF_ICAM1: BioMAP Diversity Plus: hDFCGF Assay for Intercellular Adhesion Molecule 1 (ICAM1) Biomarker Activity (AID 2284287); details: primary human foreskin fibroblasts
Outline: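 Primary human foreskin fibroblasts (hDFCGF system) dosed with chemical; ICAM-1 quantified by ELISA at 24 h relative to DMSO. Parallel SRB total-protein staining to assess overt cytotoxicity.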

[4] = read-out: TIMP metallopeptidase inhibitor 2 (TIMP2), TIMP2 (gene 7077); experiment: BSK_hDFCGF_TIMP2: BioMAP Diversity Plus: hDFCGF Assay for TIMP metallopeptidase inhibitor 2 (TIMP2) Biomarker Activity (AID 2284289); details: primary human foreskin fibroblasts
Outline: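 Primary human foreskin fibroblasts in the hDFCGF system, dosed for 24 h; TIMP-2 level measured by ELISA, fitted in the positive direction against DMSO; cytotoxicity checked in parallel by sulforhodamine B total protein staining.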

[5] = read-out: Thrombomodulin, THBD (gene 7056); experiment: BSK_LPS_Thrombomodulin: BioMAP Diversity Plus: LPS Assay for Thrombomodulin Biomarker Activity (AID 2284296); details: primary human HUVEC with PBMC
Outline: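 Human umbilical vein endothelial cells co-cultured with PBMC and stimulated with LPS; cell-surface thrombomodulin measured by ELISA 24 hours after compound. Gain or loss versus DMSO; cytotoxicity checked by SRB staining in parallel cultures.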

CD69, CD69 (gene 969) = experiment: BSK_LPS_CD69: BioMAP Diversity Plus: LPS Assay for CD69 Biomarker Activity (AID 2284303); details: primary human HUVEC with PBMC
Outline: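 Human umbilical vein endothelial cells co-cultured with PBMC under LPS stimulation, chemical exposure 24 h; cell-surface CD69 measured by ELISA and fitted in the positive direction versus DMSO.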

[6] = tested on: zebrafish Estrogen Receptor (ESR2B), gene 317733; experiment: ATG_zfER2b_XSP1: Attagene TRANS-FACTORIAL Multi-Species (XSP1) HepG2 Assay for zebrafish Estrogen Receptor (ESR2B) (AID 2283773; active = hit-call score of the fitted dose curve at least 0.9, where 1 is the maximum)
Outline: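 Gain-of-signal endpoint relative to DMSO: reporter transcript levels quantified by RT-PCR and capillary electrophoresis after 24 h compound exposure of HepG2 cells expressing a zebrafish ER2b-Gal4 chimera.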

[7] = target: chicken Estrogen Receptor (ESR1), ESR1 (gene 396099) (UniProt P06212); experiment: ATG_chERa_XSP1: Attagene TRANS-FACTORIAL Multi-Species (XSP1) HepG2 Assay for chicken Estrogen Receptor (ESR1) (AID 2283779; active = hit-call score of the fitted dose curve at least 0.9, where 1 is the maximum)
Chain of chicken Estrogen Receptor (ESR1), ESR1 (gene 396099) (P06212 whole entry, looked up, the tested form may be a part): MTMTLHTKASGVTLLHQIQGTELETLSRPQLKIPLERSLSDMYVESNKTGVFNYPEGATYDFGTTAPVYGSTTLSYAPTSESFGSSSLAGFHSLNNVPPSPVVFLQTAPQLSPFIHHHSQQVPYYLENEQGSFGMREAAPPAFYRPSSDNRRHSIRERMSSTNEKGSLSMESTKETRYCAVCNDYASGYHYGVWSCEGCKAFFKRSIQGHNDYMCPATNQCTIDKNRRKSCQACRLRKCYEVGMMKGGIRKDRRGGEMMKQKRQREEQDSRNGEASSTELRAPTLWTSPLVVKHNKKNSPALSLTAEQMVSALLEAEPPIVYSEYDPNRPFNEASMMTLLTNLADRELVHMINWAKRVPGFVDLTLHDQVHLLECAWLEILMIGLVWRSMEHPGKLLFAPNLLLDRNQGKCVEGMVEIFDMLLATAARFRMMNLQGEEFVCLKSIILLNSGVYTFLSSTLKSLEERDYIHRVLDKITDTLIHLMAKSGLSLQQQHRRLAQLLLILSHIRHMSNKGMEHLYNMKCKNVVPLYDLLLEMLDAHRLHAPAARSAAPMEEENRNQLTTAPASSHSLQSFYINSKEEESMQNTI
Outline: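 Human liver HepG2, transient MRTU transfection (NR-Gal4 chimeras, GAL4-UAS reporters); 24 h compound exposure; 3 nM 6-alpha-fluorotestosterone in medium. Total RNA → RT-PCR → 6-FAM primer extension → HpaI → CE. Positive direction vs DMSO baseline.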

[8] = tested on: turtle Estrogen Receptor (ESR1), gene 101933533; experiment: ATG_trERa_XSP1: Attagene TRANS-FACTORIAL Multi-Species (XSP1) HepG2 Assay for turtle Estrogen Receptor (ESR1) (AID 2283781; active = hit-call score of the fitted dose curve at least 0.9, where 1 is the maximum)
Outline: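 Activity was taken as gain of reporter transcript over DMSO controls. HepG2 cells carrying GAL4-UAS-driven reporters were exposed for 24 h before RNA was extracted and reporter sequences were measured by fluorescence after capillary separation.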

[9] = target: zebrafish Thyroid Hormone Receptor alpha (TRa), thraa (gene 30670) (UniProt Q98867); experiment: ATG_zfTRa_XSP1: Attagene TRANS-FACTORIAL Multi-Species (XSP1) HepG2 Assay for zebrafish Thyroid Hormone Receptor alpha (TRa) (AID 2283807; active = hit-call score of the fitted dose curve at least 0.9, where 1 is the maximum)
Chain of zebrafish Thyroid Hormone Receptor alpha (TRa), thraa (gene 30670) (Q98867 whole entry, looked up, the tested form may be a part): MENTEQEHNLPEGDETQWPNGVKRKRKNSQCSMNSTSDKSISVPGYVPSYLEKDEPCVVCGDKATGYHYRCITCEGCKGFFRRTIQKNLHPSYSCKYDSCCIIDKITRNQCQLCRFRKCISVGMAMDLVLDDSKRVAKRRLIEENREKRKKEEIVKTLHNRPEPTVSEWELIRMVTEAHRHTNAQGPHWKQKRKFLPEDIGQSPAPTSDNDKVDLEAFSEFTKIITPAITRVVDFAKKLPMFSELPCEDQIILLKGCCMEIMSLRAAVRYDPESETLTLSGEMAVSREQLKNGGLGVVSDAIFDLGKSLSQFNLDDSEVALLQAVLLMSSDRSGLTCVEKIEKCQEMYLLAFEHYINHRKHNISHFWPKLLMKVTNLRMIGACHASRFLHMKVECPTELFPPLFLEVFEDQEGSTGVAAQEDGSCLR
Outline: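 HepG2 cells transiently transfected with GAL4-UAS reporter units including a zebrafish TRa–Gal4 chimera, dosed 24 h with 3 nM 6-alpha-fluorotestosterone present. Reporter mRNA quantified by RT-PCR and capillary electrophoresis; gain versus DMSO.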

[10] = ATG_XTT_Cytotoxicity_XSP1: Cytotoxicity Assessment in the Attagene TRANS-FACTORIAL Multi-Species (XSP1) HepG2 Assay (AID 2283810; active = hit-call score of the fitted dose curve at least 0.9, where 1 is the maximum)
Outline: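 XTT viability readout taken at 24 hours post-dosing in HepG2 liver cells co-treated with 3 nM 6-alpha-fluorotestosterone. Signal loss relative to DMSO controls reflects cytotoxicity.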

[11] = ATG_M_06_XSP2: Attagene TRANS-FACTORIAL Multi-Species (XSP2) HepG2 Assay for M06 Transcription Factor (Internal Marker) (AID 2283811; active = hit-call score of the fitted dose curve at least 0.9, where 1 is the maximum;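 also: internal background marker reporter mRNA measured by RT-PCR and capillary electrophoresis; hits are increases in signal above the DMSO baseline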)
Outline: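 HepG2, multiplexed reporter transfection; 24 h dosing; AR stimulated with 3 nM 6-alpha-fluorotestosterone + 1.5 nM norgestrel; RNA → RT-PCR → 6-FAM primer extension → HpaI → CE. Positive direction vs DMSO.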

[12] = tested on: zebrafish Estrogen Receptor (ER2b), gene 317733; experiment: ATG_zfER2b_XSP2: Attagene TRANS-FACTORIAL Multi-Species (XSP2) HepG2 Assay for zebrafish Estrogen Receptor (ER2b) (AID 2283823; active = hit-call score of the fitted dose curve at least 0.9, where 1 is the maximum;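 also: fitted upward as reporter gain over DMSO so potency reflects activation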)
Outline: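 HepG2 human liver cells transiently transfected with multiplexed GAL4-UAS reporter units expressing chimeric NR-Gal4 proteins; compounds dosed for 24 h. Reporter mRNA quantified by RT-PCR, 6-FAM labelling and capillary electrophoresis; gain-of-signal fitted against DMSO baseline.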

[13] = target: Peroxisome proliferator-activated receptor gamma (Homo sapiens) (UniProt P37231); experiment: ATG_hPPARg_XSP2: Attagene TRANS-FACTORIAL Multi-Species (XSP2) HepG2 Assay for human Peroxisome Proliferator-activated Receptor gamma (PPARg) (AID 2283829; active = hit-call score of the fitted dose curve at least 0.9, where 1 is the maximum;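 also: actives raise reporter mRNA above DMSO so AC50 reflects PPARg activation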)
Chain of Peroxisome proliferator-activated receptor gamma (Homo sapiens) (P37231 whole entry, looked up, the tested form may be a part): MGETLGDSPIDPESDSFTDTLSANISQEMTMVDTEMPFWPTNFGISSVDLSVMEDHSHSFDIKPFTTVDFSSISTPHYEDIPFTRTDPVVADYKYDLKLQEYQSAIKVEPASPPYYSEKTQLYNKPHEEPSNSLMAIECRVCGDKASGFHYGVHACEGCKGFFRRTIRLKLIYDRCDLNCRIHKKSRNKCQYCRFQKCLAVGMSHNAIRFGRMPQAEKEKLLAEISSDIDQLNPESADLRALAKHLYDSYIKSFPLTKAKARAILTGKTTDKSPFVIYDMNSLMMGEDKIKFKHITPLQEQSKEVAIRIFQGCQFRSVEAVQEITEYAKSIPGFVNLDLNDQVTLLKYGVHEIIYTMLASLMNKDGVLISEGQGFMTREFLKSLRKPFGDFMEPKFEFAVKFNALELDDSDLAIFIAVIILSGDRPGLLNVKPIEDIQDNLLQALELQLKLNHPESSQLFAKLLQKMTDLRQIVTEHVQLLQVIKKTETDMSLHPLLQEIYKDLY
Outline: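 Reporter transcripts were measured by RT-PCR, fluorescent labeling, HpaI digestion and capillary electrophoresis, relative to DMSO, 24 h post-dosing. Transiently transfected HepG2 expressed NR-Gal4 chimeras regulating GAL4-UAS reporters; medium contained 3 nM 6-alpha-fluorotestosterone plus 1.5 nM norgestrel.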

[14] = target: mouse Peroxisome Proliferator-activated Receptor gamma (PPARg), Pparg (gene 19016) (UniProt P37238); experiment: ATG_mPPARg_XSP2: Attagene TRANS-FACTORIAL Multi-Species (XSP2) HepG2 Assay for mouse Peroxisome Proliferator-activated Receptor gamma (PPARg) (AID 2283830; active = hit-call score of the fitted dose curve at least 0.9, where 1 is the maximum;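 also: hits are gains in reporter mRNA above DMSO so AC50 marks activation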)
Chain of mouse Peroxisome Proliferator-activated Receptor gamma (PPARg), Pparg (gene 19016) (P37238 whole entry, looked up, the tested form may be a part): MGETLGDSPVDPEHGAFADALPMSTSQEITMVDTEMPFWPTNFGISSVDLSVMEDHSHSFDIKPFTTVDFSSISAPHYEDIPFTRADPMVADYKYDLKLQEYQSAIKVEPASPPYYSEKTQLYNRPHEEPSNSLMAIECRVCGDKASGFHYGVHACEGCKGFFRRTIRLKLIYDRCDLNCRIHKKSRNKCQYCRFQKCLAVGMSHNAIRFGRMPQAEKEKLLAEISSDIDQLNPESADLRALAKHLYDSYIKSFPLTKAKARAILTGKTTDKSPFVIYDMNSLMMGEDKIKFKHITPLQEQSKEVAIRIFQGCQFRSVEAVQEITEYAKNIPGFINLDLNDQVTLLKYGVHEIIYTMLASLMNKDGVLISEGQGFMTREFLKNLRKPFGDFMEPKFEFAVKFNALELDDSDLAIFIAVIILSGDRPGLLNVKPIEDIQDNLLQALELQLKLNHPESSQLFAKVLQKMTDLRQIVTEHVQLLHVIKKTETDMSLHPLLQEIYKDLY
Outline: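 HepG2 cells transiently transfected with GAL4-UAS reporter units for chimeric NR-Gal4 proteins including mouse PPARg, exposed 24 h; medium contained 3 nM 6-alpha-fluorotestosterone and 1.5 nM norgestrel. Reporter mRNA quantified by RT-PCR, HpaI digestion and capillary electrophoresis, vs DMSO.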

[15] = target: zebrafish Thyroid Hormone Receptor alpha (TRa), thraa (gene 30670) (UniProt Q98867); experiment: ATG_zfTRa_XSP2: Attagene TRANS-FACTORIAL Multi-Species (XSP1) HepG2 Assay for zebrafish Thyroid Hormone Receptor alpha (TRa) (AID 2283832; active = hit-call score of the fitted dose curve at least 0.9, where 1 is the maximum;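 also: actives raise zebrafish TRa-Gal4 reporter transcript above DMSO baseline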)
Outline: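 HepG2 cells transiently transfected with multiplexed GAL4-UAS reporter units expressing chimeric NR-Gal4 proteins; 24 h after dosing, reporter mRNA measured by RT-PCR, FAM labelling, HpaI digestion and capillary electrophoresis; gain of signal versus DMSO baseline.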

[16] = tested on: zebrafish Peroxisome Proliferator-activated Receptor gamma (PPARg), gene 557037; experiment: ATG_zfPPARg_XSP2: Attagene TRANS-FACTORIAL Multi-Species (XSP2) HepG2 Assay for zebrafish Peroxisome Proliferator-activated Receptor gamma (PPARg) (AID 2283833; active = hit-call score of the fitted dose curve at least 0.9, where 1 is the maximum;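 also: actives increase reporter signal over DMSO so AC50 reflects activation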)
Outline: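 After 24 h chemical exposure, RNA from transiently transfected HepG2 (chimeric NR-Gal4 TRANS reporters) was reverse-transcribed, PCR-amplified, 6-FAM-labelled, HpaI-cut and sized by capillary electrophoresis. Induction was scored in the positive direction relative to DMSO.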

[17] = ATG_M_61_XSP2: Attagene TRANS-FACTORIAL Multi-Species (XSP2) HepG2 Assay for M61 Transcription Factor (Internal Marker) (AID 2283835);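 also: reporter mRNA of an internal background marker read by RT-PCR and capillary electrophoresis; active means a rise in signal above the DMSO baseline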
Outline: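 First, HepG2 cells are transfected with reporter units under GAL4-UAS control. Next, chemicals are applied for 24 h. Then total RNA is reverse-transcribed, amplified, fluorescently labelled and sized by capillary electrophoresis, with gain of signal scored against DMSO.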

[18] = target: human Thyroid hormone Receptor beta (TRb), THRB (gene 7068) (UniProt P10828); experiment: ATG_hTRb_XSP2: Attagene TRANS-FACTORIAL Multi-Species (XSP2) HepG2 Assay for human Thyroid hormone Receptor beta (TRb) (AID 2283840; active = hit-call score of the fitted dose curve at least 0.9, where 1 is the maximum;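 also: actives raise reporter mRNA so potency reflects agonist-like gain of signal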)
Chain of human Thyroid hormone Receptor beta (TRb), THRB (gene 7068) (P10828 whole entry, looked up, the tested form may be a part): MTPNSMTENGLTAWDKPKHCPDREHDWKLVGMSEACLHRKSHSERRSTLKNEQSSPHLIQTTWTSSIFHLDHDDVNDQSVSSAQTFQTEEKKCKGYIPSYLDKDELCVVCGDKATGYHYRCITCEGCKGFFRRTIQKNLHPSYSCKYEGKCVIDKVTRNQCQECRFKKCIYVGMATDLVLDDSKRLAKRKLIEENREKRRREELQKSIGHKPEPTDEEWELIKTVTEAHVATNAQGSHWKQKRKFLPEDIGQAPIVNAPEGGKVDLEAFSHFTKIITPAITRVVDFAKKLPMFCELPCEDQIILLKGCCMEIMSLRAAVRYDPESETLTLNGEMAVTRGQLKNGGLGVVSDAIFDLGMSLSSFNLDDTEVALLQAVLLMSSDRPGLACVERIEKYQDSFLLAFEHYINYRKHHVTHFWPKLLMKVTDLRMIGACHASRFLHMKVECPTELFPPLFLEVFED
Outline: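 Activity of exogenous human TRb–Gal4 fusion measured by reporter mRNA from RT-PCR and capillary electrophoresis, 24 h after dosing transfected HepG2. 6-alpha-fluorotestosterone (3 nM) and norgestrel (1.5 nM) present. Gain-of-signal fit relative to DMSO.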

[19] = tested on: Sodium/Iodide Symporter (NIS), SLC5A5 (gene 6528); experiment: CPHEA_Stoker_NIS_Inhibition_RAIU: CPHEA's Radioactive Iodide Uptake (RAIU) Assay for Sodium/Iodide Symporter (NIS) Inhibition, Stoker and Laws Labs (AID 2283841; active = hit-call score of the fitted dose curve at least 0.9, where 1 is the maximum)
Outline: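 HEK293T cells stably expressing human NIS (hNIS-HEK293T-EPA) were exposed to test chemicals at 0.001–100uM (0.5% final DMSO) with 125I at a final 329pM in HBSS/10mM HEPES pH 7.4. After 2 hours at room temperature and ice-cold washes, intracellular 125I was counted as CPM and normalized to DMSO wells.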

Measured: AC50

Oc1ccc(C2(c3ccc(O)cc3)c3ccccc3-c3ccccc32)cc1
active: [1] 20 µM | [2] 3.59 µM and 2.48 µM | [3] 3.15 µM and 2.69 µM | [4] 1.41 µM and 1.34 µM | [5] 5.13 µM and 5.21 µM | CD69, CD69 (gene 969) 14.3 µM and 13.1 µM

CC(=O)c1cc2c(cc1C)C(C)(C)C(C)CC2(C)C (stereo not given)
inactive: [8] | [10] | [11] | [15] | [16] | [17] | [18] | [19]
active: [6] 25.5 µM | [7] 59.7 µM | [9] 145 µM | [12] 26.7 µM | [13] 41.9 µM | [14] 49.4 µM

CC(C)(c1cc(Cl)c(O)c(Cl)c1)c1cc(Cl)c(O)c(Cl)c1
active: [6] 9.75 µM | [7] 24.3 µM | [8] 23.9 µM | [9] 17.9 µM | [12] 25.7 µM | [13] 3.94 µM | [14] 3.81 µM | [19] 9.92 µM
inactive: [10] | [11] | [15] | [16] | [17] | [18]

COc1ccc(CO)cc1
inactive: [1] | [2] | [3] | [4] | [5] | CD69, CD69 (gene 969)
